MRP1 act = H69AR viability gain despite doxorubicin, primary screen, MRP-1 activator project, H69AR cells, CellTiter-Glo; viability rescue; viability increase, % at 10 µM; actives 0.61% (n = 140,000);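 active means viability gain under doxorubicin at or above a set limit, the compound median plus 3 SD, cut at about 4.7% in these data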;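 further: MRP-1 overexpressing cells given doxorubicin 25 µM after compound pretreatment; 18-22 h compound pretreatment then 72 h with doxorubicin before readout; 0% = doxorubicin-only wells and 100% = vehicle-treated cells without doxorubicin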
Candida biofilm = clotrimazole potentiators killing Candida biofilms, primary screen, with clotrimazole, Alamar Blue; AID 834, 2007; inhibition, % at 6 µM; C. albicans biofilm + clotrimazole; actives 0.14% (n = 85,000);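 active means inhibition above 20%; inactive means inhibition below 20%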;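 further: preformed 24 hr biofilms exposed to compound for 48 hr; 0% = biofilm without compound and 100% = blank killed by clotrimazole plus chlorhexidine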
sEH inhibitor = soluble epoxide hydrolase inhibitors, primary screen, biochemical, human sEH. recombinant human sEH enzymatic activity assay. inhibition, % at 2 µM. actives 0.34% (n = 91,000); in the data active means inhibition above about 80%
Target sequence (P34913 whole entry, looked up): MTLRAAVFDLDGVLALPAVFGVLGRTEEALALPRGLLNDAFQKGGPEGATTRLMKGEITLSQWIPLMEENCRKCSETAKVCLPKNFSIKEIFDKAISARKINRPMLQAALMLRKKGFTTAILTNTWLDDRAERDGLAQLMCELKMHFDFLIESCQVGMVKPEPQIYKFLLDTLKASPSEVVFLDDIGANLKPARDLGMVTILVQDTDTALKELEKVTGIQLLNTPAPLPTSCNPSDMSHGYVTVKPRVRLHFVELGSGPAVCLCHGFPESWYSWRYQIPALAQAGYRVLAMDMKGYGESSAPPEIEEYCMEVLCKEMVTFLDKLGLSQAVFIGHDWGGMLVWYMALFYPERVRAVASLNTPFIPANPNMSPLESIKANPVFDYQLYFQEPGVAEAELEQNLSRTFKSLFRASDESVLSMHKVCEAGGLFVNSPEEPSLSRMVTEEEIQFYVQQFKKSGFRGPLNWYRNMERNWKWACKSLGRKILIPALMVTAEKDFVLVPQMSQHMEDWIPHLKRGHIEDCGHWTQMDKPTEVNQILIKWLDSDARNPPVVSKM
MRP resist rev = reversal of MRP1-mediated doxorubicin resistance, primary screen, H69AR cells, doxorubicin co-treatment; H69AR cells + 2 uM doxorubicin, CellTiter-Glo, 72 h; differential viability (reversal), % at 10 µM; actives 0.04% (n = 85,000);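 active means viability drop by adding the cancer drug above about 55%, with treated viability meeting a 40% cutoff, limit read from the data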;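 further: viability without doxorubicin minus viability with 2 µM doxorubicin for each compound; larger differential means the compound sensitizes cells more to doxorubicin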
sEH activator = soluble epoxide hydrolase activators, primary screen, biochemical, human sEH. Bifunctional epoxide hydrolase 2 (Homo sapiens), P34913. purified human sEH enzymatic activity, activator screen. activation, % at 2 µM. actives 0.04% (n = 91,000). AID 717, 2007; in the data active means activation above about 37%
* marks the source's active call; other numbers are inactive results; x = no result shown. Only some compounds are listed: those with a hit (about 0.87% of all), similar ones and a draw of the others.

SMILES	MRP1 act	Candida biofilm	sEH inhibitor	MRP resist rev	sEH activator
Cc1ccc2nc3c(cc2c1)CC1(C(=O)N(C)C(=O)N(C)C1=O)C1CCCCN31 (stereo not given)	5.8*	6	-7	-16	5
O=C(Nc1ccc(F)cc1)c1c(O)c2c(n(Cc3ccccc3)c1=O)CCCC2	9.0*	x	x	x	x
CCOC(=O)C(O)(c1ccc(NC(=O)NC2CCCCC2)cc1)C(F)(F)F (stereo not given)	-3	5	95*	-5	-95
CN(C)C(=O)Oc1ccc(OC(=O)c2ccccc2)cc1	8.2*	4	11	-27	-6
O=C(COc1ccc(Br)cc1)N1CCN(C2CCCC2)CC1	7.6*	5	-7	12	7
O=C1CC(N2CCC(n3c(=O)[nH]c4ccccc43)CC2)C(=O)N1c1ccc(F)cc1 (stereo not given)	6.2*	5	13	3	-12
Cc1ccc(NC2=NCCCS2)c(C)c1C	-3	x	x	x	x
O=C(COc1ccc(Br)cc1)N1CCN(Cc2c[nH]c3ccccc23)CC1	-2	4	16	-19	-14
Cc1ccc2nc3c(cc2c1)CC1(C(=O)N(C)C(=O)N(C)C1=O)C1COCCN31 (stereo not given)	-2	3	-3	3	4
Cc1cc(N2C(=O)C3CCCN3C2c2ccccc2)no1 (stereo not given)	-1	-4	x	5	x
O=c1[nH]c2ccccc2n1C1CCN(CCCC(c2ccc(F)cc2)c2ccc(F)cc2)CC1	-4	18	x	0	x
OC1(c2ccccc2F)CC2CCC(C1)N2CCN1CCOCC1 (stereo not given)	-1	x	1	-4	-3

From PubChem BioAssay
